# A selection: hits, their analogues and other compounds. The true share with any hit is near 5.4%.
# ALR H2O2 inh = human ALR oxidase inhibition via reduced H2O2. AID 485317. purified ALR, DTT oxidation, H2O2 HRP-luminol luminescence. actives 3.8% (n = 290,000). inhibition, % (test concentration not listed);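 active means mean replicate inhibition above about 79%, with every replicate also reaching it, limit read from the data; inconclusive means only one of the two criteria met; inactive means mean below limit and not every replicate reaching it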
# Target sequence (P55789 whole entry, looked up): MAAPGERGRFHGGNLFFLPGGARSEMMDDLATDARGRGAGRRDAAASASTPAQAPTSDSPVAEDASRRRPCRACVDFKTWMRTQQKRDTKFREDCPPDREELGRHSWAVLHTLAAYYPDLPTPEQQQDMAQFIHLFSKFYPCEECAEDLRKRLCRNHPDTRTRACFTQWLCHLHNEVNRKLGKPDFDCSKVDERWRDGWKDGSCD
# PHOSPHO1 block = PHOSPHO1 (human) inhibition; recombinant PHOSPHO1, absorbance phosphatase assay; inhibition, % at 13.3 µM; actives 1.1% (n = 290,000); AID 1565; in the data active means inhibition above about 60%
# Target sequence (Q8TCT1 whole entry, looked up): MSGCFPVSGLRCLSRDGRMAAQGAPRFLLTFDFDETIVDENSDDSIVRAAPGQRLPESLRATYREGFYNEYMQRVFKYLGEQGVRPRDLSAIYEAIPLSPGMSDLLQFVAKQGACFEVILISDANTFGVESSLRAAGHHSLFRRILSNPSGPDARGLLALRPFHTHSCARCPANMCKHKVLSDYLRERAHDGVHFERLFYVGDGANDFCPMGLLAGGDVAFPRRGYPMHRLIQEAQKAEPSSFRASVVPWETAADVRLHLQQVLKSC
# rCAG RNA binder = molecules binding r(CAG) RNA repeats; r(CAG) RNA repeat, TO-PRO-1 dye displacement fluorescence; inhibition, % at 3 µM; actives 1.3% (n = 370,000); AID 651821;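 active means inhibition above the plate cutoff, the mean of all test compounds on that plate plus 3 SD, cut at about 35% in these data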;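 further: 0% = DMSO alone and 100% = 100 µM mitoxantrone as full dye displacement; higher means more dye released from RNA so lower well fluorescence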
# APOBEC3A inh = inhibitors of human APOBEC3A DNA deaminase. P31941. actives 0.41% (n = 330,000). AID 493011. recombinant A3A, FAM/TAMRA ssDNA deamination fluorescence. inhibition, % at 20 µM;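 active means at least 40% inhibition at 20 µM here, with at most 30% in a related deaminase screen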;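 further: plate controls were A3A with DMSO for no effect and wells lacking A3A enzyme for full effect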
# APOBEC3G inh = blocks human APOBEC3G single-stranded DNA deamination; Q9HC16; recombinant A3G, ssDNA deamination FAM/TAMRA fluorescence; inhibition, % at 20 µM; actives 0.28% (n = 330,000); AID 493012;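 active means inhibition of at least 40% at 20 µM, with no more than 30% in the related APOBEC3A deaminase screen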;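 further: plate controls were DMSO wells with A3G for no effect and wells lacking A3G enzyme for full effect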
# aDG glyco act = alpha-DG glycosylation activation; Pro5-aDG cells, alpha-DG glycosylation AlphaScreen (IIH6); 0% Pro5, 100% B10-LARGE cell signal; activation, % at 10 µM; actives 0.22% (n = 360,000); AID 624168;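 active means activation of at least 8% versus controls, or a plate z-score of at least 8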;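 further: Pro5 are CHO cells carrying HIG-tagged alpha-DG that lacks glycosylation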
# Active calls of the source: *; ? = inconclusive; . = no result given.
SMILES,ALR H2O2 inh,PHOSPHO1 block,rCAG RNA binder,APOBEC3A inh,APOBEC3G inh,aDG glyco act
O=C(NCCc1ccccc1Cl)[C@@H]1CCCN1C(=O)[C@@H](NS(=O)(=O)c1ccc(F)cc1F)c1ccccc1,.,.,1,.,.,.
O=C(Cc1ccc(Br)cc1)N(Cc1ccccc1)c1ccccn1,-1,63*,-3,0,-1,0
Cc1ccc2nc(N3C(=O)C(O)=C(C(=O)c4ccc(C)o4)C3c3ccc(O)cc3)sc2c1 (configuration not stated),45,.,69*,1,-3,0
Cc1oc(-c2ccccc2F)nc1CSCC(=O)NC1CC1,-29,75*,-3,-6,-3,0
COc1ccccc1CNC(=O)C(=O)c1cn(CC(=O)N2CCCC2)c2ccccc12,1,62*,-3,-1,1,0
CCC(C)Nc1nc2c(c(=O)[nH]c(=O)n2C)n1CCCc1ccccc1 (configuration not stated),82*,-2,-6,-5,7,0
Cc1oc(-c2ccccc2F)nc1CSCC(=O)NCc1ccc2c(c1)OCO2,98*,18,-4,-2,-9,1
COc1cccc(C(=O)Nc2ccc(NC(C)=O)cc2)c1,-8,18,-1,4,1,0
O=S(=O)(Nc1ccc(N2CCCCC2)cc1)c1ccc(F)cc1F,69,37,-4,-1,-4,0
COC(=O)C1=C(C)N(C)C(=NCc2ccccc2C(F)(F)F)NC1c1ccc(C(F)(F)F)cc1 (configuration not stated),.,.,3,.,.,.
NC(=O)NC(=O)CC1S/C(=N/N=C/c2ccccc2)NC1=O (configuration not stated),69,25,1,-2,-5,0
COc1ccc(NS(=O)(=O)c2cc(N)ccc2N2CCCC2)cc1,32,.,18,-1,9,-1
NS(=O)(=O)c1ccc(NCc2c(F)cccc2Cl)cc1,.,27,1,.,.,0
CCOC(=O)CC[C@H]1CC[C@]2(CCCN(C3CCCCC3)C2)O1,.,.,0,.,.,.
CC1CN(c2ccc(NC(=S)Nc3ccc(N4CC(C)OC(C)C4)cc3)cc2)CC(C)O1 (configuration not stated),97*,-40,7,-4,-5,0
N#CCCn1c(SCC(=O)Nc2ccc(N3CCOCC3)cc2)nc2ccccc21,99*,-11,7,-3,-6,0
CCCCOc1ccc(Cc2n[nH]c(=S)n2N)cc1,-16,79*,2,0,-1,0
O=S(=O)(Nc1ccc(N2CCCCC2)cc1)c1ccc(F)cc1,98*,41,0,-1,22,0
COc1ccc(NS(=O)(=O)c2cccc(C(=O)NCC3CCCO3)c2)cc1 (configuration not stated),-11,.,3,-3,-8,0
CCCn1cnnc1CNC(=O)[C@@H](Cc1ccccc1)NC(=O)[C@H]1O[C@@H](n2ccc(=O)[nH]c2=O)[C@H](O)[C@@H]1O,.,.,1,.,.,.
COc1ccc(CNCC#Cc2ccccc2)cc1,.,.,1,.,.,.
O=[N+]([O-])c1ccccc1/C=C/C=Nn1c(-c2ccc(F)cc2)n[nH]c1=S,.,.,33,.,.,.
COc1ccccc1Sc1nc(-c2ccccn2)ncc1OC,41,-19,-7,-5,-6,4
CC12CCC(=O)C=C1CCC1C2CCC2(C)C1CC[C@]2(O)C(=O)CO (some centres not stated),-6,68*,-6,0,-5,-1
COC(=O)C1=C(C)N(CC(C)C)C(=S)NC1c1cccc(OC)c1 (configuration not stated),.,.,-1,.,.,.
SMILES,ALR H2O2 inh,PHOSPHO1 block,rCAG RNA binder,APOBEC3A inh,APOBEC3G inh,aDG glyco act
Cc1ccc(C(=O)c2sc3nsc(C)c3c2N)cc1,-7,98*,6,-4,-7,0
COC(=O)c1c(C(=O)OC)c(-c2ccc(C(C)(C)C)cc2)n2c1CS(=O)C2 (configuration not stated),-22,45,-4,4,-1,1
COc1cc(C(=O)Nc2ccc(S(=O)(=O)Nc3onc(C)c3C)cc2)cc(OC)c1OC,.,-5,34,-7,-8,0
Cc1ccc(S(=O)(=O)NC(CC(C)C)C(=O)Oc2ccc3c4c(c(=O)oc3c2)CCC4)cc1 (configuration not stated),.,60*,0,0,-2,0
Cc1cc(C(=O)NCCCN2CCN(C3CCCCC3)CC2)n(-c2ccccc2)n1,0,-26,-1,43*,-6,0
C/C(=N\NC(=O)c1nc2ccccn2c1C)c1cc2ccccc2o1,.,9,2,4,-3,0
O=C(CCc1ccc(O)c(O)c1)N/N=C/c1ccc2c(c1)OCO2,95*,23,3,-5,-5,0
O=C(NC1CCCCC1)N1CCN(c2ccc(Cl)cc2)CC1,99*,31,-5,0,-1,0
COc1ccccc1N1CCN(S(=O)(=O)c2cccs2)CC1,66,-7,-4,-2,-5,0
O=C(CNS(=O)(=O)c1ccccc1)N1CCN(c2ncccn2)CC1,.,.,2,.,.,.
C[C@@H](NCCCn1ccc(NC(=O)OCc2ccccc2)nc1=O)c1cccc2ccccc12,.,.,5,.,.,0
CN(C)CC(C)(C)CN=Cc1c(O)[nH]c2ccccc12,99*,2,-5,6,0,0
CCN1CCN(C(=O)CCNC(=O)Cn2cnc3ccccc3c2=O)CC1,.,6,1,0,-8,0
CC(C)n1c(=S)[nH]c2scc(-c3cccs3)c2c1=O,90*,-112,28,21,16,0
CCCc1[nH]nc2c1C(c1ccc(OCCN3CCOCC3)c(OC)c1)C(C#N)=C(N)O2 (configuration not stated),10,-8,-4,-1,-4,0
Cc1ccc([N+](=O)[O-])cc1S(=O)(=O)Nc1ccc(N2CCOCC2)cc1,99*,38,2,0,-4,0
CCOC1=C/C(=C/c2c(N)n3nc(S(=O)(=O)CC)sc3nc2=O)C=CC1=O,99*,16,18,1,-8,0
c1ccc(Nc2cccc3c(Nc4ccccc4)cccc23)cc1,.,38,7,-2,-8,0
COC(=O)c1ccc(CSc2nnc(NCc3ccccc3)s2)o1,-12,45,-1,1,0,0
COc1ccc(Cl)cc1NC(=O)COC(=O)c1cc(NS(=O)(=O)c2cccs2)ccc1O,1,0,30,9,5,0
C/C(CCC1CC(C)OC1=O)=N/Nc1nc(-c2ccccc2)cs1 (configuration not stated),98*,34,16,-6,-11,0
Cc1cc(-c2n[nH]c(=S)n2/N=C/c2ccc(Br)s2)n[nH]1,97*,49,14,-4,40,0
Cc1ccc(-c2nc(SC(C)C(=O)NC3CC3)n[nH]2)cc1 (configuration not stated),.,.,5,.,.,0
COc1cc(NS(=O)(=O)c2ccc(NC(=O)/C(=C\c3ccccc3OC)NC(=O)c3ccccc3)cc2)nc(OC)n1,-1,-17,63*,-2,-9,0
CCOC(=O)C1(CCc2ccccc2)CCN(C(=O)Cc2nonc2C)CC1,100*,-20,-6,1,-5,0
O=[N+]([O-])/C(C(Cl)=C(Cl)Cl)=C(\Sc1ccccc1)N1CCCCC1,98*,21,-1,5,1,0
CCOC(=O)N1CCN(C(=O)C[C@H]2C[C@@]3(C(=O)OC)C(=C[C@H](C4CCCC4)O[C@@H]3C)N(Cc3ccc(Cl)cc3Cl)C2=O)CC1,.,.,5,.,.,.
